Experimental data from PubChem BioAssay (NCATS).
Records with an inconclusive call do not appear. Calls of active or inactive are those of the source. Unless noted, calls follow the shape of the dose curve; as a rule, active = well fitted curve in the direction sought with a large enough effect; inconclusive = small, poorly fitted or top-dose-only effect, or another doubt; inactive = no such curve, though single readings can be large; an effect the other way counts as inactive or inconclusive.

Key:
[1] = tested on: Zika virus NS2B-NS3 protease (unlinked complex); assay: Primary screen GU Rhodamine qHTS for Zika virus inhibitors: Unlinked NS2B-NS3 protease assay (AID 1347159); also: nearly all actives have a fitted effect of over 60% in size; also: potency is read from the fitted curve at half-maximal effect; as to activity change, negative = inhibition: % is scaled to controls: 0 for no effect and ±100 for the full control effect
Summary of the method: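 Buffer 10 mM Tris-HCl pH 8.0, 0.01% Tween 20. Unlinked protease 25 nM; compound preincubation 15 min, RT, protected from light. Substrate Rhod110, 1.5 microM; ~15% conversion in 15 min.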

[2] = Primary qHTS for Huh7 cytotoxicity: counterscreen for inhibitors of MERS-S pseudotyped particle cell entry (AID 1479147; calls by dose curve); settings: outcome: dose series up to 57.1 µM unless noted
[3] = Primary qHTS for Vero E6 cytotoxicity: counterscreen for inhibitors of SARS-S pseudo-typed particle cell entry (AID 1479150; calls by dose curve; also: % is scaled to controls: 0 for no effect and ±100 for the full control effect); settings: outcome: dose series up to 57.1 µM unless noted
[4] = Primary qHTS for inhibitors of nuclear receptor binding SET domain protein 2 (NSD2) in an RCH-ACV wild type WT cells (2C) (AID 1645877); also: nearly all actives have a fitted effect of over 70% in size; also: potency is read from the fitted curve at half-maximal effect
[5] = Primary fluorescence-based thiol-reactive (MSTI) qHTS assay for identification of artifact compounds. (AID 1845221);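 also: thiol-reactive compounds lower the probe fluorescence signal; nearly all actives have a fitted effect of over 65% in size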
Summary of the method: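 One-hour, room-temperature, dark incubation of compound with 4 uM MSTI in PBS (pH 7.4, 2% DMSO) precedes a fluorescence read at 525 nm excitation, 598 nm emission; Hill-equation fitting yields concentration-response values.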

[6] = Primary redox qHTS assay for identification of artifact compounds. (AID 1845223);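 also: 0% = DMSO and 100% = reference compound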
Summary of the method: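 Redox-cycling detection via DTT (250 uM final) oxidation coupled to Amplex Red (25 uM)/HRP (250 mU/mL) in HBSS. 15 min preincubation plus 30 min after DTT, room temperature. Ex/Em 525/598 nm; 4-parameter Hill fit against DMSO and 10 uM DA3003.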

HaCat = assay: Cytotoxic Profiling of Annotated Libraries Using Quantitative High-Throughput Screening (AID 1296008); settings: Five cell lines viability, CellTiter-Glo ATP luminescence, 48-72 h; max response: hits give low values; also: nearly all actives have a fitted effect of over 60% in size; also: potency is read from the fitted curve at half-maximal effect; as to max response: % is scaled to controls: 0 for no effect and ±100 for the full control effect
Summary of the method: (§1)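 Compounds were pin-transferred onto cells and incubated 48 or 72 hr at 37 degree Celsius, 95% humidity. CellTiter-Glo was added, plates sat 10 min at room temperature, then ATP-coupled luminescence was imaged as the viability read-out.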

NIH3T3 = assay: as above; settings: Five cell lines viability, CellTiter-Glo ATP luminescence, 48-72 h; max response: hits give low values
Summary of the method: as §1

CAOV3 = assay: Primary qHTS to identify gynecologic anti-cancer compounds using libraries of approved drugs and bioactive compounds (AID 1345084); settings: Gynecologic cancer cell panel viability, ATPlite luminescence, 48 h; series mostly up to 57.5 µM; also: nearly all actives have a fitted effect of over 55% in size; also: potency is read from the fitted curve at half-maximal effect; as to activity change, negative = cytotoxicity: % is scaled to controls: 0 for no effect and ±100 for the full control effect
Summary of the method: (§2)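 In this quantitative HTS, cell killing is estimated from loss of ATP-dependent luciferase light. Cells see five compound concentrations over a 48 h exposure.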

CASKI = assay: as above; settings: Gynecologic cancer cell panel viability, ATPlite luminescence, 48 h; series mostly up to 57.5 µM
Summary of the method: as §2

Hek293T = assay: as above; settings: Gynecologic cancer cell panel viability, ATPlite luminescence, 48 h, control line for the selectivity index; series mostly up to 57.5 µM
Summary of the method: as §2

PA-1 = assay: as above; settings: Gynecologic cancer cell panel viability, ATPlite luminescence, 48 h; series mostly up to 57.5 µM
Summary of the method: as §2

SKOV3 = assay: as above; settings: Gynecologic cancer cell panel viability, ATPlite luminescence, 48 h; series mostly up to 57.5 µM
Summary of the method: as §2

Tov-21-G = assay: as above; settings: Gynecologic cancer cell panel viability, ATPlite luminescence, 48 h; series mostly up to 57.5 µM
Summary of the method: as §2

Tov112D = assay: as above; settings: Gynecologic cancer cell panel viability, ATPlite luminescence, 48 h; series mostly up to 57.5 µM
Summary of the method: as §2

C33A = assay: as above; settings: Gynecologic cancer cell panel viability, ATPlite luminescence, 48 h; series mostly up to 57.5 µM
Summary of the method: as §2

Es-2 = assay: as above; settings: Gynecologic cancer cell panel viability, ATPlite luminescence, 48 h; series mostly up to 57.5 µM
Summary of the method: as §2

COc1ccc(C(C)(C)C)cc1CN[C@H]1C2CCN(CC2)[C@H]1C(c1ccccc1)c1ccccc1
active: Potency [4] 6.49 µM | Potency (HaCat) 18.4 µM
inactive: Potency [1] | outcome [2] | outcome [3] | Potency [5] | Potency [6] | max response (NIH3T3) -16.4% | Potency (CAOV3) | Potency (CASKI) | Potency (Hek293T) | Potency (PA-1) | Potency (SKOV3) | Potency (Tov-21-G) | Potency (Tov112D)

CC(=O)O[C@H]1C(=O)[C@]2(C)C(O)C[C@H]3OC[C@@]3(OC(C)=O)[C@H]2[C@H](OC(=O)c2ccccc2)[C@]2(O)C[C@H](O)C(C)=C1C2(C)C (some centres not stated)
inactive: Potency [1] | Potency [6] | max response (HaCat) -29.4% | max response (NIH3T3) -3.65% | Potency (C33A) | Potency (CAOV3) | Potency (Es-2) | Potency (Hek293T) | Potency (PA-1) | Potency (SKOV3) | Potency (Tov-21-G) | Potency (Tov112D)
active: Potency [4] 5.41 µM

CN(CC[C@H](N)CC(=O)N[C@H]1C=C[C@@H](n2ccc(N)nc2=O)O[C@@H]1C(=O)O)C(=N)N
inactive: activity change, negative = inhibition [1] 11.2% [at 19.1 µM] | activity change, negative = cell killing [4] 0.799% [at 9.23 µM] | activity change, negative = thiol reactive [5] -6.62% [at 11.5 µM] | redox activity (% of DA3003) [6] -9.15% [at 11.5 µM] | outcome (HaCat) | activity change, negative = cytotoxicity (C33A) 6.23% [at 11.6 µM] | activity change, negative = cytotoxicity (CAOV3) 8.99% [at 11.6 µM] | activity change, negative = cytotoxicity (CASKI) 4.22% [at 11.6 µM] | activity change, negative = cytotoxicity (Es-2) -2.42% [at 11.6 µM] | activity change, negative = cytotoxicity (Hek293T) 1.23% [at 11.6 µM] | activity change, negative = cytotoxicity (PA-1) 5.22% [at 11.6 µM] | activity change, negative = cytotoxicity (Tov-21-G) 2.99% [at 11.6 µM] | activity change, negative = cytotoxicity (Tov112D) 1.2% [at 11.6 µM]

CCOC(=O)C1(CCc2ccccc2)CCN(Cc2ccc(NC(C)=O)cc2)CC1
inactive: Potency [5] | Potency [6] | max response (HaCat) 1.98% | max response (NIH3T3) -0.351% | Potency (C33A) | Potency (CAOV3) | Potency (CASKI) | Potency (Es-2) | Potency (Hek293T) | Potency (PA-1) | Potency (SKOV3) | Potency (Tov-21-G) | Potency (Tov112D)

CC(C)(O)/C=C/C(=O)[C@](C)(O)[C@H]1[C@H](O)C[C@@]2(C)[C@@H]3CC=C4[C@@H](C[C@H](O)C(=O)C4(C)C)[C@]3(C)C(=O)C[C@]12C
inactive: Potency [1] | Potency [5] | Potency (C33A)
active: Potency [4] 0.142 µM | Potency (NIH3T3) 3.17 µM | Potency (CAOV3) 0.398 µM | Potency (CASKI) 1.41 µM | Potency (PA-1) 2.51 µM | Potency (SKOV3) 0.794 µM | Potency (Tov-21-G) 1.26 µM

CC(C)=CCC[C@]1(C)C=Cc2c(O)c3c(c(CC=C(C)C)c2O1)O[C@]12C(=C[C@@H]4CC1C(C)(C)O[C@@]2(C/C=C(/C)C(=O)O)C4=O)C3=O
inactive: Potency [6]
active: Potency [1] 2.82 µM | Potency [4] 0.365 µM | Potency (HaCat) 4.61 µM | Potency (NIH3T3) 1.16 µM | Potency (C33A) 5.62 µM | Potency (CAOV3) 3.16 µM | Potency (CASKI) 2.24 µM | Potency (Es-2) 3.16 µM | Potency (Hek293T) 5.62 µM | Potency (PA-1) 4.47 µM | Potency (Tov-21-G) 7.94 µM | Potency (Tov112D) 5.01 µM

C[C@]12CC[C@H](OC3OC(CO)C(O)C(O)C3OC3OC(CO)C(O)C(O)C3O)C[C@@H]1CC[C@@H]1C2CC[C@]2(C)[C@@H](C3=CC(=O)OC3)CC[C@]12O (some centres not stated)
inactive: Potency [1] | Potency [5] | max response (HaCat) -2.72% | outcome (NIH3T3) | Potency (CAOV3) | Potency (CASKI) | Potency (PA-1) | Potency (SKOV3)
active: Potency (Tov112D) 7.08 µM

C[C@]12CC[C@H](O[C@@H]3O[C@H](CO)[C@@H](O)[C@H](O)[C@H]3O)CC1CC[C@@H]1C2CC[C@]2(C)[C@@H](C3=CC(=O)OC3)CC[C@]12O (some centres not stated)
active: Potency [4] 3.17 µM | Potency (C33A) 5.62 µM | Potency (Es-2) 10 µM | Potency (Hek293T) 7.94 µM | Potency (PA-1) 7.94 µM | Potency (SKOV3) 8.91 µM | Potency (Tov-21-G) 5.01 µM | Potency (Tov112D) 3.16 µM
inactive: Potency [5] | outcome (NIH3T3)

Cc1ccc(-n2nccn2)c(C(=O)N2CCN(c3nc4cc(Cl)ccc4o3)CCC2C)c1 (configuration not stated)
inactive: Potency [1] | Potency [5] | outcome (HaCat) | outcome (NIH3T3) | Potency (C33A) | Potency (CAOV3) | Potency (CASKI) | Potency (Es-2) | Potency (Hek293T) | Potency (Tov-21-G) | Potency (Tov112D)

CC1=CC2/C=C(\C)CCC(O)C(O)/C=C/C(=O)C23C(=O)NC(CC(C)C)C3C1C (configuration not stated)
inactive: Potency [1] | Potency [5] | Potency [6] | Potency (Tov-21-G)
active: Potency [4] 2 µM | Potency (NIH3T3) 7.96 µM | Potency (Es-2) 10 µM | Potency (Hek293T) 7.94 µM | Potency (PA-1) 12.6 µM | Potency (Tov112D) 10 µM

CC(C)C(=O)O[C@H]1[C@@H]2[C@H](C)C(=O)O[C@@H]2C[C@@H](C)[C@@H]2C=CC(=O)[C@]21C
active: Potency [4] 2.84 µM | Potency (Hek293T) 7.94 µM | Potency (Tov-21-G) 10 µM
inactive: Potency [6] | Potency (CAOV3)
